Hit rate of the full screen: of about 190,000 compounds, about 240 (0.13%) were called active. Cut-off read from the data, not from the text of the source: active = inhibition above about 40%. Only a selection was taken, and actives are over-represented in it overall.
The compounds below were run against Bcl-2-related protein A1 (Homo sapiens) (UniProt Q16548) (assay: inhibitors of Bim binding to Bfl-1, primary screen, biochemical, multiplexed, bead-based flow cytometry (AID 1008;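 note: 0% = wells without compound plus tracer and 100% = blocker peptide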)). Details: Bim-Bfl-1 binding inhibition, at 10 µM, hits give high values.
Bcl-2-related protein A1 (Homo sapiens), sequence (Q16548 whole entry, looked up): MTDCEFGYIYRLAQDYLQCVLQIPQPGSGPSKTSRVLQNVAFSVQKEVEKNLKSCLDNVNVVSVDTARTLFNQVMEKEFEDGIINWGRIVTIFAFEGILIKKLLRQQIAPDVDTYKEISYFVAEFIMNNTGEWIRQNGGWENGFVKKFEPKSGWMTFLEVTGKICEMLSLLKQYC
For `O=C(/C=C/c1ccc(Cl)cc1)N1CCN(c2ccccc2[N+](=O)[O-])CC1`, the inhibition was 2% (inactive). In the case of `C/C(=C\c1ccco1)C1Nc2cccc3cccc(c23)N1`, the inhibition was 45% (active). `CN(C)/N=C/c1cc(Cl)cc([N+](=O)[O-])c1O` was tested, and the inhibition was 0% (inactive). For `O=c1[nH]n2c(=O)c3c([nH]c2c1N=Nc1ccccc1)CCC3`, the inhibition was 0% (inactive). `Cn1nnnc1SCC(=O)NNC(=O)c1ccc(Br)cc1` was tested, and the inhibition was -10% (inactive). In the case of `Cc1c(C(=O)c2cccc([N+](=O)[O-])c2)c2ccccn2c1CCC#N`, the inhibition was -8% (inactive). For `Cc1cc(OC(=O)c2ccccc2)c([N+](=O)[O-])c(=O)[nH]1`, the inhibition was -5% (inactive). In the case of `CCOC(=O)c1cc2c(nc1NC(=S)Nc1ccccc1)CC(C)(CC)OC2` (stereo not given), the inhibition was -11% (inactive). `CN1CCN(c2nc(Nc3ccc(O)cc3)nc3ccccc23)CC1` was tested, and the inhibition was -5% (inactive). For `CCc1ccc(C(=O)OCC(=O)NCC(F)(F)F)cc1`, the inhibition was -3% (inactive). `Cc1cc(Cl)c(S(=O)(=O)Nc2ccc3c(c2)OCCO3)cc1OCC(N)=O` was tested, and the inhibition was -2% (inactive). With `Cc1cccc(CSc2nc3c(c(=O)n2C)SCC3)c1` the inhibition was -2% (inactive). `Cc1ccnc(NC(=O)c2ccco2)n1` was tested, and the inhibition was -3% (inactive). For `CN(C)C(=O)CSc1n[nH]c(-c2ccco2)n1`, the inhibition was 2% (inactive). In the case of `C/C(=N/NS(=O)(=O)c1ccccc1)c1ccc(NC(=O)C(F)(F)F)cc1`, the inhibition was -2% (inactive). With `CC1(C)C2CCC1(C)C(OC(=O)c1ccc(O)cc1)C2` (stereo not given) the inhibition was 2% (inactive). `CSCC(NS(=O)(=O)c1ccc(C)cc1)C(=O)O` (stereo not given) was tested, and the inhibition was -9% (inactive). `Cn1cc(CN2CCC(C(O)CCc3ccccc3)CC2)c(-c2ccccc2F)n1` (stereo not given) was tested, and the inhibition was -5% (inactive). With `O=C(Nc1nc(-c2cccnc2)cs1)c1ccccc1F` the inhibition was -9% (inactive). `CC1(c2ccccc2)CC(C)(C)N(C(=O)c2cc([N+](=O)[O-])cc([N+](=O)[O-])c2)c2ccccc21` (stereo not given) was tested, and the inhibition was -1% (inactive). For `CCc1ccccc1NC(=O)CN(c1ccc(OC)cc1OC)S(=O)(=O)c1ccccc1[N+](=O)[O-]`, the inhibition was -12% (inactive). With `O=[N+]([O-])c1c(NCCO)cc(Sc2nc3ccccc3s2)c2nonc12` the inhibition was 56% (active). In the case of `CN(c1ccc(C(=O)NCc2ccccn2)cc1)S(C)(=O)=O`, the inhibition was -18% (inactive). In the case of `O=c1[nH]c2ccccc2n2c(-c3ccccc3)nnc12`, the inhibition was 54% (active). In the case of `CN(C(=O)c1c(Cl)cnn1C)C12CC3CC(CC(C3)C1)C2`, the inhibition was 21% (inactive). With `CC(=O)Nc1ccc(NC(=S)NC(=O)/C=C/c2ccccc2)cc1` the inhibition was -3% (inactive). For `COC(=O)c1cc2occc2n1Cc1nc(-c2ccccc2C)oc1C`, the inhibition was 0% (inactive). For `CC(=O)C1=C(C)NC2=C(C(=O)CC(C)(C)C2)C1C` (stereo not given), the inhibition was -2% (inactive). In the case of `CCOc1ccc(C(CC(=O)O)n2cnnn2)cc1OC` (stereo not given), the inhibition was -4% (inactive). With `Cc1ccc(/C=C/C(=O)Nc2ccc([N+](=O)[O-])c(NC(=O)/C=C/c3ccc(C)o3)c2)o1` the inhibition was 40% (active).

Source: PubChem BioAssay AID1008 (NMMLSC, 2008)
